Results on one sequence are retold here after PMC7862700, “An all-to-all approach to the identification of sequence-specific readers for epigenetic DNA modifications on cytosine”.

Holding throughout (assay): DAPPL (digital affinity profiling via proximity ligation, sequencing); 10 mM Tris-HCl pH 7.5, 50 mM NaCl, 1 mM DTT, 4% glycerol, room temperature, 30 min; GST-TFs on glutathione beads, 16-mer random dsDNA library, 0.1% formaldehyde crosslink after washing; high values mean tight binding
One assay concerns the target T1, FEV (Homo sapiens, UniProt Q99581 1-238).
T1 sequence: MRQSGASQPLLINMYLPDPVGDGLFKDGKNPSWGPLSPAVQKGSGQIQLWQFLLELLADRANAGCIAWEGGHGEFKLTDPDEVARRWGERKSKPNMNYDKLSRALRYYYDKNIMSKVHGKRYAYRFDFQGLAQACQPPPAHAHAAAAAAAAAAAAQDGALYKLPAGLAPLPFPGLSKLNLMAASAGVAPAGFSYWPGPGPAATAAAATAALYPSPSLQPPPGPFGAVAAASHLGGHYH
To be noted: protein: recombinant; tags: N-terminal GST; dsDNA, one strand shown. The essentials: (§1)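 After expression in yeast as GST fusions, human transcription factors were bound to glutathione beads, DNA-barcoded and mixed with a tag-only sample. The pools were incubated with 200 nmole of a 16-mer random double-stranded DNA library in Tris/NaCl/DTT/glycerol buffer (30 min, room temperature), washed and crosslinked with 0.1% formaldehyde. Proximity ligation with BsaI/T4 ligase ran for 1 h at 37 °C, before PCR amplification and sequencing on an Illumina NextSeq500. Binding signal is a hexamer's read frequency for a factor divided by its frequency for the tag-only sample.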

In another assay the target is ETV5 (Homo sapiens, UniProt P41161 1-510). Particulars: protein: recombinant; tags: N-terminal GST; dsDNA, one strand shown. The essentials:
as §1

For the next assay, the target named is HSF1 (Homo sapiens, UniProt Q00613 1-529). Particulars: protein: recombinant; tags: N-terminal GST; chain copies: 3; dsDNA, one strand shown. Summed up: as §1
Another assay concerns the target T2, SPIC (Homo sapiens, UniProt Q8N5J4 1-248).
T2 sequence: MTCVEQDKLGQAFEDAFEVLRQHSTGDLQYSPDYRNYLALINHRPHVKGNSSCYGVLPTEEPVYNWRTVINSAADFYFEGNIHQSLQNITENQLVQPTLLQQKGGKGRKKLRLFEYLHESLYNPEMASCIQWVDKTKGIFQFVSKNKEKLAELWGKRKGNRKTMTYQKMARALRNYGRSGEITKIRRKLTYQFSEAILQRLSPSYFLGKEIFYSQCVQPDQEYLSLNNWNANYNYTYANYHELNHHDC
To be noted: protein: recombinant; tags: N-terminal GST; dsDNA, one strand shown. Summed up:
as §1

The target of another assay is ELF4 (Homo sapiens, UniProt Q99607 1-663). Particulars: protein: recombinant; tags: N-terminal GST; dsDNA, one strand shown. The essentials:
as §1

For a further assay, the target named is T3, ELK4 (Homo sapiens, UniProt P28324-2 1-405).
T3 sequence: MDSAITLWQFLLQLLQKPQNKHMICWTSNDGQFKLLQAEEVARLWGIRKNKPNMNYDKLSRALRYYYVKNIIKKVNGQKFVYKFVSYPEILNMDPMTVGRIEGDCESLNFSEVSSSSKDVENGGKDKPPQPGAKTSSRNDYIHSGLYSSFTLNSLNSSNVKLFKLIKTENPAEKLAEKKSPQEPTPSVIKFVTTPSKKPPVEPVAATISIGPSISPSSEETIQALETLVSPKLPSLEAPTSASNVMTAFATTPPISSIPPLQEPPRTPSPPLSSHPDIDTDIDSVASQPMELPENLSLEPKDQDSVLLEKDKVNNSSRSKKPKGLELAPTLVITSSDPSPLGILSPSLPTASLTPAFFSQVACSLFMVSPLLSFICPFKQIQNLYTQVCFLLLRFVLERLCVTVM
Particulars: protein: recombinant; tags: N-terminal GST; dsDNA, one strand shown. Summed up:
as §1

A further assay addresses T4, ETV2 (Homo sapiens, UniProt O00321 1-342).
T4 sequence: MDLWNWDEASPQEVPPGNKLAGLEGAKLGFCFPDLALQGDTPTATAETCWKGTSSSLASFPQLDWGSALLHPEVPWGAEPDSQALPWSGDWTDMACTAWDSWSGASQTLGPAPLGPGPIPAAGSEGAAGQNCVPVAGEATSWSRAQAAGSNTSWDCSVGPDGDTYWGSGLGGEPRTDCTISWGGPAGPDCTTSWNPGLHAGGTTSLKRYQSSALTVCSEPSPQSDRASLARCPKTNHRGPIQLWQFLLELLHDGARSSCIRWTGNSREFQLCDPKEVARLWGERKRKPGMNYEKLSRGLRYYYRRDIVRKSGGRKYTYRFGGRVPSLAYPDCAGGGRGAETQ
To be noted: protein: recombinant; tags: N-terminal GST; dsDNA, one strand shown. Summed up:
as §1

The target in another assay is T5, ELF3 (Homo sapiens, UniProt P78545 1-371).
T5 sequence: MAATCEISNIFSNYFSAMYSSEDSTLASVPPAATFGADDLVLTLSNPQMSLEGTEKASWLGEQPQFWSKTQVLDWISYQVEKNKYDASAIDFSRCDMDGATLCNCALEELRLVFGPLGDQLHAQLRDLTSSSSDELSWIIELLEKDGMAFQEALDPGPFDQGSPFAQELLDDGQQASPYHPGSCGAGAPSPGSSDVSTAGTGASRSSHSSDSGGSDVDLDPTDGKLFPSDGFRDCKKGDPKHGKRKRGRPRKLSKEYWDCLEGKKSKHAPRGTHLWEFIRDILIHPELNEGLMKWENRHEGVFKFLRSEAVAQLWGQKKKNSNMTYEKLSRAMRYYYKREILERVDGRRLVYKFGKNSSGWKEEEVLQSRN
Particulars: protein: recombinant; tags: N-terminal GST; dsDNA, one strand shown. Summed up:
as §1

For another assay, the target named is CRX (Homo sapiens, UniProt O43186 1-299). To be noted: protein: recombinant; tags: N-terminal GST; dsDNA, one strand shown. The essentials:
as §1

The target in the next assay is ETV1 (Homo sapiens, UniProt P50549 1-477). Particulars: protein: recombinant; tags: N-terminal GST; dsDNA, one strand shown. Summed up:
as §1

A further assay has as its target T6, ERF (Homo sapiens, UniProt P50548 1-548).
T6 sequence: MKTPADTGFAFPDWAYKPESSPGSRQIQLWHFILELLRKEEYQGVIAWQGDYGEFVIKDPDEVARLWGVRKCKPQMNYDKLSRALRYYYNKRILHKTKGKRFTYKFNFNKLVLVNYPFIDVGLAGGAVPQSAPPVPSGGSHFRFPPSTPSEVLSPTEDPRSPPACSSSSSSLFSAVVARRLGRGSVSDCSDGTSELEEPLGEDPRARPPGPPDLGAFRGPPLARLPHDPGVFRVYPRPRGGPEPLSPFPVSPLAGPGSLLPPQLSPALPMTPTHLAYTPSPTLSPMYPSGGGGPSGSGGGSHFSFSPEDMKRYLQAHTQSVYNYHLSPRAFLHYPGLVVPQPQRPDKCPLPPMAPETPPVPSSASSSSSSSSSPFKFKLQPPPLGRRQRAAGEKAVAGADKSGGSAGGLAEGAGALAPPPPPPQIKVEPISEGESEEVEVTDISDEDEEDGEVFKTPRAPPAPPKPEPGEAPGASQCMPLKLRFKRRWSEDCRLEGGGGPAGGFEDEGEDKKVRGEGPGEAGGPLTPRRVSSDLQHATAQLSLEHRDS
To be noted: protein: recombinant; tags: N-terminal GST; dsDNA, one strand shown. Summed up: as §1

In the next assay the target is T7, ETV3L (Homo sapiens, UniProt Q6ZN32 1-361).
T7 sequence: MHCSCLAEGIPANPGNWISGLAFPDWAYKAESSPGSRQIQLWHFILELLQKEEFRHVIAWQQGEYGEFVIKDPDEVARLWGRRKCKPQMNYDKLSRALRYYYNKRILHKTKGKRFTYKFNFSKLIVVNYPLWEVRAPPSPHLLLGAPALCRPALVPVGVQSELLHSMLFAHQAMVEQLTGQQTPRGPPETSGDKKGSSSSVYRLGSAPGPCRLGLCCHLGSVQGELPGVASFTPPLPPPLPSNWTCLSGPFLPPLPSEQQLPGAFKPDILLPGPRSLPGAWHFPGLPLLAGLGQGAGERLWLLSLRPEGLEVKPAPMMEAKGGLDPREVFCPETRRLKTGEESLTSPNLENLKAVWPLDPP
To be noted: protein: recombinant; tags: N-terminal GST; dsDNA, one strand shown. Summed up:
as §1

The target in a further assay is T8, ETS2 (Homo sapiens, UniProt P15036 1-469).
T8 sequence: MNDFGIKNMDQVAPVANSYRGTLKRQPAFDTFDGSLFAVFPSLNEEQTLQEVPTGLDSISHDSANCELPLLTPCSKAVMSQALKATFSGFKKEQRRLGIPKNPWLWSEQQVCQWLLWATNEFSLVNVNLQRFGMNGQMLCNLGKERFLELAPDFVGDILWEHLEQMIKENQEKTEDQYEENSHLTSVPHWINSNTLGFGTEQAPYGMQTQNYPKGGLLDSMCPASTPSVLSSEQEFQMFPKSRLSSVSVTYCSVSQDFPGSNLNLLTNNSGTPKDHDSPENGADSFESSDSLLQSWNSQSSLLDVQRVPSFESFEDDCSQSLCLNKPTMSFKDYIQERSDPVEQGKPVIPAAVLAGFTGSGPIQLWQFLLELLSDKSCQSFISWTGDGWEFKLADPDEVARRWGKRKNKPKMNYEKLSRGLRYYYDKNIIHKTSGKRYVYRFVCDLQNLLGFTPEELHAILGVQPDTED
To be noted: protein: recombinant; tags: N-terminal GST; dsDNA, one strand shown. The essentials: as §1

The target in the next assay is T9, SPDEF (Homo sapiens, UniProt O95238 1-335).
T9 sequence: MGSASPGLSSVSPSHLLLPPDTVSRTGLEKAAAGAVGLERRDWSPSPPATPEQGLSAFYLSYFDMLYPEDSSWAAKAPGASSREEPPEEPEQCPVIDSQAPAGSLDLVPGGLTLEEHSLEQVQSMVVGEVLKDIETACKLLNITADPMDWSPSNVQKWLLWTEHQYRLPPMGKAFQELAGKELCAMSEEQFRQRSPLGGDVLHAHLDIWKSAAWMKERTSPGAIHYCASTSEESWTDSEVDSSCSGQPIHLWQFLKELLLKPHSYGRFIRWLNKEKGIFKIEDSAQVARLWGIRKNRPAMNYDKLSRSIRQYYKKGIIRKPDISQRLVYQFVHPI
To be noted: protein: recombinant; tags: N-terminal GST; dsDNA, one strand shown. Summed up: as §1

The next assay has as its target T10, ETV7 (Homo sapiens, UniProt Q9Y603 1-341).
T10 sequence: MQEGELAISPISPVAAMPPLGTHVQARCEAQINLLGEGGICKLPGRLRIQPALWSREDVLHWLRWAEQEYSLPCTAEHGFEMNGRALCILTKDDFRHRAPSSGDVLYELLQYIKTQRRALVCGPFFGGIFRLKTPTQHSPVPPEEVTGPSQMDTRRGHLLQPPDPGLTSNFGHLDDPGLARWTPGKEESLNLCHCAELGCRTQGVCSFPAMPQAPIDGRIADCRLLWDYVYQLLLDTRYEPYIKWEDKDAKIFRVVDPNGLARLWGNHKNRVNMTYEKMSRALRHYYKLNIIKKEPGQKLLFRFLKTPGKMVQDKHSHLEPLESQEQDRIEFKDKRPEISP
Particulars: protein: recombinant; tags: N-terminal GST; dsDNA, one strand shown. Summed up: as §1

The target of the next assay is T11, ELF5 (Homo sapiens, UniProt Q9UKW6-2 1-255).
T11 sequence: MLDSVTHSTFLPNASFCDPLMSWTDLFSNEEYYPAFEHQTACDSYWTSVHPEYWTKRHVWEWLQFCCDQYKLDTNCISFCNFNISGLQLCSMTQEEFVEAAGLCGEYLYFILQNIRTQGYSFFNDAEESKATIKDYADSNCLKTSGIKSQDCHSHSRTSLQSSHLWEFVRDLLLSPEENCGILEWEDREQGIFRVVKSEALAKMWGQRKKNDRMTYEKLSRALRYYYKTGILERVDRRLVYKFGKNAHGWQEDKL
To be noted: protein: recombinant; tags: N-terminal GST; dsDNA, one strand shown. Summed up:
as §1

For another assay, the target named is T12, ETV3 (Homo sapiens, UniProt P41162-2 1-143).
T12 sequence: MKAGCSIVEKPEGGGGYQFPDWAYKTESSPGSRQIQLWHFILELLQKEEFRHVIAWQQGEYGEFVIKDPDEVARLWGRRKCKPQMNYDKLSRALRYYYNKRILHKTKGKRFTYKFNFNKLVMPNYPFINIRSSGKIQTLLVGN
Particulars: protein: recombinant; tags: N-terminal GST; dsDNA, one strand shown. The essentials:
as §1

A further assay has as its target ETV6 (Homo sapiens, UniProt P41212 1-452). Particulars: protein: recombinant; tags: N-terminal GST; dsDNA, one strand shown. Summed up: as §1

Chain of ETV6 (P41212 whole entry): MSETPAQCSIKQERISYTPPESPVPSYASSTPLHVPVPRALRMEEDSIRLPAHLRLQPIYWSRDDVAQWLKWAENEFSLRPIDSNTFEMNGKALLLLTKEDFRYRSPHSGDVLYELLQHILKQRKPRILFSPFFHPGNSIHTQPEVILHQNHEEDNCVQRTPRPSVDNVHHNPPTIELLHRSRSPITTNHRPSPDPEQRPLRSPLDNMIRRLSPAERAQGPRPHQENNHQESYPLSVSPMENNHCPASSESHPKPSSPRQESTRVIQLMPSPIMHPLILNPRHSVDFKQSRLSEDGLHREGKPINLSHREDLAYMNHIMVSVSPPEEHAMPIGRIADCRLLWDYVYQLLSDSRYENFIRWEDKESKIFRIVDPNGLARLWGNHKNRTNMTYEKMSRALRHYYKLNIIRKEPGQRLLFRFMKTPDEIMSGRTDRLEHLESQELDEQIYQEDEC
Chain of ETV5 (P41161 whole entry): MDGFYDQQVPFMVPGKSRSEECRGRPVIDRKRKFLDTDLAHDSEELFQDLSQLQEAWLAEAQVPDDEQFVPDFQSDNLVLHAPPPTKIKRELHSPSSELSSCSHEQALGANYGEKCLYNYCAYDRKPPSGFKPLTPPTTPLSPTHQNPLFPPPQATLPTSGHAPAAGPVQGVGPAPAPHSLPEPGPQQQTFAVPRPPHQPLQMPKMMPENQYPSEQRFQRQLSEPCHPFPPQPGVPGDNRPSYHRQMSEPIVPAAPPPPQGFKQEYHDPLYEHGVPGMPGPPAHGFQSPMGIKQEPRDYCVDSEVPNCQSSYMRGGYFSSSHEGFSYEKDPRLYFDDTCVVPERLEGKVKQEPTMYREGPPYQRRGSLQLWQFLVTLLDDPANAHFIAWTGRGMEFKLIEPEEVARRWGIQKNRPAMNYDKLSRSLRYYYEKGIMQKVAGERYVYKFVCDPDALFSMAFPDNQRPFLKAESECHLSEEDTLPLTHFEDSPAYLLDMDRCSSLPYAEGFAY
Chain of CRX (O43186 whole entry): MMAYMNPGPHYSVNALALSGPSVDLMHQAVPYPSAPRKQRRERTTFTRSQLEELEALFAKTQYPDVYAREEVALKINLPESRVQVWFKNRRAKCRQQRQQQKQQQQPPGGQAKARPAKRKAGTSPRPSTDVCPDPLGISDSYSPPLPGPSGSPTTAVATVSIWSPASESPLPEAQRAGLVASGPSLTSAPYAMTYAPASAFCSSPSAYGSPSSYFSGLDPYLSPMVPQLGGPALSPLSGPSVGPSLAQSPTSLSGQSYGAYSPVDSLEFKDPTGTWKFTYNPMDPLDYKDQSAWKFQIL
Chain of ELF4 (Q99607 whole entry): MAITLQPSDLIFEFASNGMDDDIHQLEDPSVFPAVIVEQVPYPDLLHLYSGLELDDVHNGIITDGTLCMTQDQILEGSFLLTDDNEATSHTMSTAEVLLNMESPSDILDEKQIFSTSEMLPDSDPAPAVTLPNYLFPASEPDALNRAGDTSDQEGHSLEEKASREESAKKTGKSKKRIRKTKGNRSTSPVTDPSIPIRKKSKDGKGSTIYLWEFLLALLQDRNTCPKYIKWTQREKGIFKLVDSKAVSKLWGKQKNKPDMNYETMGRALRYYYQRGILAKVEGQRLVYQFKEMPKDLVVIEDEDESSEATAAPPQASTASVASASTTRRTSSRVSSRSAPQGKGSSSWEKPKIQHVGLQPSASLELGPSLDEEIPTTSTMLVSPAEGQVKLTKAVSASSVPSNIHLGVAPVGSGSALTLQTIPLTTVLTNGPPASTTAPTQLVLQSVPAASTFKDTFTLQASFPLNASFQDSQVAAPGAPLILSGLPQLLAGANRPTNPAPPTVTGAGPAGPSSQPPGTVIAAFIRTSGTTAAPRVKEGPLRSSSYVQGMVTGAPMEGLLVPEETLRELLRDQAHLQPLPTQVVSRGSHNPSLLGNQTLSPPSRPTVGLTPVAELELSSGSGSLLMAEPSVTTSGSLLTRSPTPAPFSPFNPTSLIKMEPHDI
Chain of HSF1 (Q00613 whole entry): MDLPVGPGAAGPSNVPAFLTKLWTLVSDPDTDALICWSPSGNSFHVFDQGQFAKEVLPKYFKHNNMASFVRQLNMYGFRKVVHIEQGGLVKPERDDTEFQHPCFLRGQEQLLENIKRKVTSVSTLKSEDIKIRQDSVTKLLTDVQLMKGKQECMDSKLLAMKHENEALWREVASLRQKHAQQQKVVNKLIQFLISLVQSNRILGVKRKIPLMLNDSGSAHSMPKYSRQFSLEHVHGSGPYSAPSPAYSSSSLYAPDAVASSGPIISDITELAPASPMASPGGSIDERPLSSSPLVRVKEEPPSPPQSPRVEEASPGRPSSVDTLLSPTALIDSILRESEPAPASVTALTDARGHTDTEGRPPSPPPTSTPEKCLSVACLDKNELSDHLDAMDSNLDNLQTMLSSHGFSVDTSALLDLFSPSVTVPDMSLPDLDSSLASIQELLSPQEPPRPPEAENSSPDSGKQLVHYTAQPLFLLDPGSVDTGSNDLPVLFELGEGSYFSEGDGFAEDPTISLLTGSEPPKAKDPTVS
Chain of ETV1 (P50549 whole entry): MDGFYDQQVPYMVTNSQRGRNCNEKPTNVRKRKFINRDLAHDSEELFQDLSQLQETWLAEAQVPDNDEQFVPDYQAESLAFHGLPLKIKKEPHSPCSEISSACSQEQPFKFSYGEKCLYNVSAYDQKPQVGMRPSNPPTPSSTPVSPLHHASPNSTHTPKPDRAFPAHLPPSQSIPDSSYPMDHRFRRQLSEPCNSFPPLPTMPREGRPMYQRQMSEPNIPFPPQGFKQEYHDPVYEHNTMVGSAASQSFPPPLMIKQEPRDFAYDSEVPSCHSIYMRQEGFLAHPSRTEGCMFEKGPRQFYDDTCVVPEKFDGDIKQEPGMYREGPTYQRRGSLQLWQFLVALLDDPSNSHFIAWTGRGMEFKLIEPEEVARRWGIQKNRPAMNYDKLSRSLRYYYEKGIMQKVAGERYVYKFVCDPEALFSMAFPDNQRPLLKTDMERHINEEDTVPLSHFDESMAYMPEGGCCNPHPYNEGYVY

In the case of TCCCTA, the binding signal with FEV was 1.2 fold enrichment (6-mer frequency, TF over GST control); with ETV5 it was 1.43 fold enrichment (6-mer frequency, TF over GST control); in the assay with HSF1 it was 1.32 fold enrichment (6-mer frequency, TF over GST control); in the assay with SPIC, 1.31 fold enrichment (6-mer frequency, TF over GST control); with ELF4 it was 1.31 fold enrichment (6-mer frequency, TF over GST control); with ELK4, 1.19 fold enrichment (6-mer frequency, TF over GST control). Also, the binding signal in the assay with ETV2 was 1.25 fold enrichment (6-mer frequency, TF over GST control); with ELF3, 1.36 fold enrichment (6-mer frequency, TF over GST control); with CRX, 1.47 fold enrichment (6-mer frequency, TF over GST control); with ETV1, 1.32 fold enrichment (6-mer frequency, TF over GST control); in the assay with ERF it was 1.43 fold enrichment (6-mer frequency, TF over GST control); with ETV3L it was 1.39 fold enrichment (6-mer frequency, TF over GST control). Moreover, the binding signal in the assay with ETS2 is 1.32 fold enrichment (6-mer frequency, TF over GST control); with SPDEF, 1.4 fold enrichment (6-mer frequency, TF over GST control); in the assay with ETV7, 1.16 fold enrichment (6-mer frequency, TF over GST control); with ELF5, 1.67 fold enrichment (6-mer frequency, TF over GST control); in the assay with ETV3, 1.38 fold enrichment (6-mer frequency, TF over GST control); with ETV6 it was 1.17 fold enrichment (6-mer frequency, TF over GST control).
